This is a sample that favours compounds with a hit; in the whole collection about 4.7% have one here.
Cav3 T inh: Cav3.2 calcium influx blockers – cell-based, Fluo-4 calcium fluorescence, FDSS, MLSMR library, primary screen | hit rate 4% among 100,000 | AID 449739, 2010 | Cav3.2-expressing cells; stronger effect = lower value | Voltage-dependent T-type calcium channel subunit alpha-1H (Homo sapiens), O95180 | B-score at 10 µM;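 active = single-dose well whose peak fluorescence ratio is a statistical outlier from its plate by either plate-standardised score or position-corrected B-score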
SDO1 yeast rescue: growth rescue of sdo1-depleted yeast, primary screen, S. cerevisiae, bone marrow failure model; AID 817, 2007; z-score at 10 µM; S. cerevisiae sdo1-depleted JHY4D growth rescue, OD600 30 h; stronger effect = higher value; pdr5 snq2 efflux-pump mutant strain; hit rate 0.21% among 140,000;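 active = z-score above 3 at both the 24 hr and the 30 hr optical density reads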;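 also: z-score against mean and SD of all compound wells on the same plate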
PLK1 kinase inh: human PLK1 kinase inhibitors, primary screen, biochemical, TR-FRET. Serine/threonine-protein kinase PLK1 (Homo sapiens), P53350. inhibition, % at 10 µM. recombinant PLK1 kinase, TR-FRET peptide phosphorylation. hit rate 0.53% among 97,000;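 active = inhibition of 50% or more in the single-concentration screen; inactive = inhibition below 50%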;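 also: 0% = DMSO max control and 100% = H-89 dihydrochloride min control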
Target sequence (P53350 whole entry, looked up): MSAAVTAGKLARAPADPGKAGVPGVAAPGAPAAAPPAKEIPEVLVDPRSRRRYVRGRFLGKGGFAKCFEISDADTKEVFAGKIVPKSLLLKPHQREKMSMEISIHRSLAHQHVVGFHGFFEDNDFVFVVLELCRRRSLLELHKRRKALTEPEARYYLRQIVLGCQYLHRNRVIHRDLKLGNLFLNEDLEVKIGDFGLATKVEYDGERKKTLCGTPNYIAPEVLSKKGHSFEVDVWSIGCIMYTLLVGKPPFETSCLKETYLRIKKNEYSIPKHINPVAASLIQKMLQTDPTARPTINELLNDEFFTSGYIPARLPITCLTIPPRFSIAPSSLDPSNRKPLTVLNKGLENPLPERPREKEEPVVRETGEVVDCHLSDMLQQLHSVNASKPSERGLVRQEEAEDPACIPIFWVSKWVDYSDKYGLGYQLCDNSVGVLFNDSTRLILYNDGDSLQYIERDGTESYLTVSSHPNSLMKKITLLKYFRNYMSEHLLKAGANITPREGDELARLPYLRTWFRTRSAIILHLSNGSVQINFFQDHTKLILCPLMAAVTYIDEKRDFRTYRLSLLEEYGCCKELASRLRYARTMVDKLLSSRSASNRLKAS
Pyk2 oligo antag: antagonists of Pyk2 self-association, primary screen, Q293 cells, FERM NanoBiT luminescence, HTS; hit rate 0.83% among 99,000; stronger effect = lower value; Protein-tyrosine kinase 2-beta (Homo sapiens), Q14289; z-score (the deposit names both 25 µM and 10 µM);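 active = Z-score of -3 or lower, scaled per plate to the spread of control and sample wells; inactive = z-score above -3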;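 also: negative z-score means lost luminescence so less FERM oligomerization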
hDAT+cocaine: changed hDAT dopamine uptake under cocaine IC80, either direction, primary screen, cocaine antagonist project, cell-based, LLC-PK1 hDAT, [14C]-dopamine uptake, MLSMR. Sodium-dependent dopamine transporter (Homo sapiens), Q01959. LLC-PK1 hDAT cells, [14C]-dopamine uptake with cocaine IC80; actives deviate in either direction. B-score at 10 µM. hit rate 1.3% among 110,000. AID 449768, 2010;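 active = Z score or B-score, a plate-position-corrected score, falls beyond the plate's 99.7% confidence bounds, in either direction; inactive = both scores lie inside the 99.7% bounds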;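 also: scored against the spread of the other compound wells on the same plate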
PLK1 PBD inh: Plk1 polo box domain binding inhibitors, primary screen, biochemical, fluorescence polarization | Serine/threonine-protein kinase PLK1 (Homo sapiens), P53350 | Plk1 PBD phosphopeptide binding | inhibition, %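 (tested at about 20 µM)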 | hit rate 0.13% among 97,000; in the data active = inhibition above about 34%, passing the limit was not always enough
Numbers without * were called inactive; x = not tested or not shown; [ ] = remark or other dose.

SMILES	Cav3 T inh	SDO1 yeast rescue	PLK1 kinase inh	Pyk2 oligo antag	hDAT+cocaine	PLK1 PBD inh
Cc1nn(Cc2ccc(Cl)cc2)c(C)c1NC(=O)c1cc(-c2ccco2)on1	x	-2.31	4.7	-0.12	x	12.6
CCCCC(C)n1[nH]c(=O)cc1N (stereo not given)	0.753	-0.07	-4.7	1.53	-0.935	3.9
COc1ccc(C(=O)Nc2cccc(-c3cc4ccccc4oc3=O)c2)cc1[N+](=O)[O-]	x	-0.83	x	x	x	x
CC(C)(C)NC(=O)NC(=O)COC(=O)c1cc(=O)[nH]c2ccccc12	-0.00151	0.43	1.5	-3.82*	0.666	10.3
CCOC(=O)c1nnc(-c2ccccc2)o1	-4.5*	-0.04	-6.2	0.61	-0.505	-16.0
CCN(CC)C(=O)N1CCN(S(=O)(=O)c2ccc(C)cc2)CC1	0.062	-0.66	-3.9	0.15	0.188	4.1
FC(F)C(F)(F)C(F)(F)C(F)(F)c1cc(-c2ccccc2)n[nH]1	-1.8	-1.6	x	-3.38*	-0.778	x
CC1CCCCN1CC(=O)Nc1ccccc1Sc1ccccc1 (stereo not given)	x	-0.65	x	x	x	x
N#Cc1c(Nc2ccccc2)sc(C(=O)c2ccc(F)cc2)c1N	x	-0.39	x	x	x	x
CC(C)NC(=S)Nc1ccc(Oc2ccccc2)cc1	-4.74*	-0.06	-4.8	-0.61	-0.402	32.7
CCOC(=O)CSc1nnc(CSc2nc3sc4c(c3c(=O)[nH]2)CCCC4)n1-c1ccccc1	-5.95*	-0.4	-7.1	1.69	1.87*	-13.6
O=C(O)CCC(=O)c1ccc2c(c1)OCCO2	2.33	0.63	65.6*	x	-0.216	-32.8
Cc1nn(-c2ccccc2)c(C)c1/C=N/n1c(-c2ccc(C(C)(C)C)cc2)n[nH]c1=S	-1.22	-1.12	-7.3	-3.86*	0.368	25.5
CCOC(=O)C1CCC2(CC1)C(C#N)=C(N)Oc1n[nH]c(C)c12 (stereo not given)	0.549	1.73	69.9*	0.04	-0.805	-14.4
CCSc1nc(N)c(C#N)c(-c2ccccc2Cl)c1C#N	0.000564	-1.83	-39.5	-3.73*	0.232	18.8
CCC(=O)NS(=O)(=O)c1ccc(-c2c(-c3ccccc3)noc2C)cc1	-0.377	x	x	x	-0.11	x
CC(C)(C)CC(=O)Nc1nn[nH]n1	x	2.29	x	x	x	x
Cc1cccc(CSCCNC(=O)CSCc2ccc([N+](=O)[O-])cc2)c1	-3.23*	-0.82	-8.9	0.99	-0.127	8.6
Cc1ccc(C(=O)Nc2cccc(C(=O)NCc3ccccc3)c2)cc1	x	-0.71	x	x	x	x
O=C(CSc1nc2ccsc2c(=O)n1Cc1ccc(C(=O)O)cc1)NCC1CCCO1 (stereo not given)	x	-0.21	x	0.28	x	x
Cc1ccc(C(=O)Nc2nc(=O)n(C(=O)CC(C)C)s2)cc1	-3.8	0.5	-10.3	-0.39	-0.0975	11.6
O=C(Cc1cccs1)N1CCCC(c2nc3c(nnn3Cc3cccc(Cl)c3)c(=O)[nH]2)C1 (stereo not given)	-1.02	0.59	-11.7	-1.09	2.31*	-1.3
Cc1c(Cl)cccc1NC(=S)NCCC(C)C	-1.21	-0.51	-0.4	0.08	-0.231	-2.5
CON/C=C(\C=Nc1ccc(F)cc1)c1ncc(C(F)(F)F)cc1Cl	-0.117	-1.59	-4.5	1.17	-0.243	-0.3
CCn1c(=O)cc(OCC(=O)N(C)C2CCCCC2)c2ccccc21	0.482	-0.52	-8.3	0.85	2.42*	-12.5
SMILES	Cav3 T inh	SDO1 yeast rescue	PLK1 kinase inh	Pyk2 oligo antag	hDAT+cocaine	PLK1 PBD inh
CCn1nc([N+](=O)[O-])c(C(C#N)c2nc3ccccc3n2C)c(Cl)c1=O (stereo not given)	x	-0.19	x	x	x	x
C/C(=N\NC(=O)c1cccc(Cl)c1)c1cccc(NC(=O)c2ccco2)c1	-5.49*	-0.2	-6.1	-0.66	1.78	7.6
Clc1ccc2c(c1)-c1nnc(Br)n1-c1ccccc1S2	-3.9*	-1	-5.2	-2.05	0.0495	-27.1
CCCCNc1ccc(S(N)(=O)=O)cc1[N+](=O)[O-]	x	0.48	x	x	x	x
CCN(CC)c1ccc(NC(=O)COc2ccc(C#N)cc2)cc1S(=O)(=O)Nc1ccc(OC)cc1	x	-0.59	x	x	x	x
COc1ccc(N(C(=O)CCl)C(C)(C(=O)Nc2c(C)cccc2C)c2ccccn2)cc1 (stereo not given)	x	0.82	x	x	x	x
CCCCn1c(CN(Cc2ccccc2)Cc2ccccc2)nc2c1c(=O)n(C)c(=O)n2C	-1.6	x	-4.5	0.25	0.243	30.5
CCOC(=O)C1C(=O)C=C(Nc2ccccc2F)CC1c1ccccc1 (stereo not given)	x	0.06	x	x	x	x
O=S(=O)(Nc1nc2ccccc2[nH]1)c1ccccc1	0.00967	1	13.7	0.58	-0.0501	19.6
COc1cccc(Nc2nc(NCC3CCCO3)c3ccccc3n2)c1 (stereo not given)	-5.66*	-1.83	3.1	-2.59	0.0839	-23.4
Cc1onc(-c2ccccc2)c1C(=O)Nc1cc(C(F)(F)F)ccc1N1CCOCC1	-5.93*	-1.73	0.7	0.1	0.0391	-11.7
CCS(=O)(=O)N1Cc2ccccc2CC1C(=O)N1CCN(c2cccc(C)c2C)CC1 (stereo not given)	x	-0.25	3.6	-0.16	-0.0357	10.4
O=C(CSc1cnc2ccccc2n1)c1ccc(F)cc1	x	-1.19	x	x	x	x
COc1ccc(OC)c(NC(=O)c2cccnc2Sc2ccccc2)c1	x	-0.19	x	x	x	x
CC1CCC(NC(=O)CN2CCCN(Cc3ccc(F)cc3Cl)C2=O)CC1 (stereo not given)	-3.89*	0.55	-14.2	-0.11	0.0649	-8.5
COc1cccc(-c2ccc(SCC(=O)N3CCc4ccccc43)nn2)c1	x	-1.01	x	x	x	x
CCCOC(=O)C1=C(C)NC2=C(C(=O)C(C(=O)OC)C(C)C2)C1c1ccc(N(CC)CC)cc1 (stereo not given)	-7.28*	0.32	-24.1	-0.59	-1.33	-2.8
CC(C)c1ccc(NC(=O)N(CCc2nc3ccccc3[nH]2)C2CCCC2)cc1	-6.57*	-1.42	-2.8	-1.82	0.659	-15.9
CCOc1ccc(Br)cc1S(=O)(=O)Nc1cccc(S(=O)(=O)N(C)C)c1	x	-0.88	x	x	x	x
O=C(CCc1nc2ccccc2c(=O)[nH]1)N1CCN(C/C=C/c2ccccc2)CC1	2.17	0.42	-5.6	1.19	2.73	10.4
Cc1ccc(-c2nnc3n2N=C(c2ccccc2Br)CS3)cc1	-4.02*	-1.71	-10.2	-1.61	1.36	10.3
CCOC(=O)Cc1csc(NC(=O)COc2ccc3ccccc3c2)n1	-10*	-1.15	-6.8	1.34	1.18	-8.2
CCN1CCN(C(=S)c2ccc([N+](=O)[O-])cc2)CC1	x	0.88	x	x	x	x
